Shown are actives, neighbours in structure and some others; about 1.7% of the full set was active somewhere.
S1P2 antag = blocks the human S1P2 receptor; inhibition, % at 5 µM; hit rate 0.21% among 97,000; cell-based S1P2 antagonist assay, inhibition at 5 uM; O95136; in the data active means inhibition above about 45%;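 further: CRE beta-lactamase reporter cells expressing human S1P2 stimulated with S1P; 0% = agonist at EC80 alone and 100% = agonist plus reference antagonist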
Target sequence (O95136 whole entry, looked up): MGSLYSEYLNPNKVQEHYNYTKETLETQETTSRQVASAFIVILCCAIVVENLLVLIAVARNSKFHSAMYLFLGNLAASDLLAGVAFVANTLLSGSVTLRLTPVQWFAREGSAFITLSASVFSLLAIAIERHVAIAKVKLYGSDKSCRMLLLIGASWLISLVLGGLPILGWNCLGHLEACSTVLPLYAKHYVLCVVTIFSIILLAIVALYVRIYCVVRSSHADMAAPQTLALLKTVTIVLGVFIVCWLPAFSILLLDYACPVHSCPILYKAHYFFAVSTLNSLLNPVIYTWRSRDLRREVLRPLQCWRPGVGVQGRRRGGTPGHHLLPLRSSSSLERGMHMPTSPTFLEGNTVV
MRP1 act = activates MRP-1; H69AR cells + doxorubicin, viability rescue, CellTiter-Glo; viability increase, % at 10 µM; hit rate 0.61% among 140,000;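 active means viability gain under doxorubicin at or above a set limit, the compound median plus 3 SD, cut at about 4.7% in these data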;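 further: MRP-1 overexpressing cells given doxorubicin 25 µM after compound pretreatment; 18-22 h compound pretreatment then 72 h with doxorubicin before readout; 0% = doxorubicin-only wells and 100% = vehicle-treated cells without doxorubicin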
GALR2 ag = GALR2 (human) receptor agonism; AID 803; GALR2-expressing cells, agonist activation read-out; O43603; hit rate 0.48% among 140,000; activation, % (no concentration beside the values); in the data active means activation above about 5%, passing the limit was not always enough;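 further: 0% = vehicle buffer wells and 100% = reference agonist at full effect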
MRP resist rev = MRP-mediated drug resistance reversal. H69AR cells + 2 uM doxorubicin, CellTiter-Glo, 72 h. differential viability (reversal), % at 10 µM. hit rate 0.04% among 85,000. AID 602;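 active means viability drop by adding the cancer drug above about 55%, with treated viability meeting a 40% cutoff, limit read from the data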;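 further: viability without doxorubicin minus viability with 2 µM doxorubicin for each compound; larger differential means the compound sensitizes cells more to doxorubicin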
GALR2 blocker = blocks the human galanin receptor 2 | O43603 | GALR2-expressing cells, antagonist mode | inhibition, % at 4 µM | hit rate 0.39% among 140,000 | AID 828;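 further: cells stimulated with galanin 1-16 at roughly its EC80; 0% = agonist challenge control and 100% = basal control without agonist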
S1P2 ag = agonists of human S1P2 receptor; S1P2-expressing cell line, agonist reporter read-out; AID 729; hit rate 0.46% among 97,000; O95136; activation, % at 4.5 µM; in the data active means activation above about 16%;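 further: 0% = vehicle low control and 100% = maximal reference agonist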
GALR2 blk conf = confirmation of human galanin receptor 2 (GALR2) antagonists; hit rate 60% among 480; AID 866; inhibition, % at 4 µM; shares compounds with GALR2 blocker; GALR2-expressing cells, antagonist mode, inhibition;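 further: cells stimulated with galanin at about its EC80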
BLA inhib ctr = beta-lactamase inhibition, GALR2 counterscreen | CHO NFAT-BLA reporter, beta-lactamase FRET, thapsigargin-stimulated | hit rate 36% among 480 | inhibition, % at 4.2 µM | shares compounds with GALR2 blocker;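 active means inhibition above the mean inhibition across tested compounds plus 3 SD, cut at about 27% in these data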;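 further: 0% = 500 nM thapsigargin stimulated wells and 100% = unstimulated BSA only wells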
The depositor's hits bear a star; · = not tested or not shown. Unless noted, no stated cut-off is given here; in the data, active means inhibition above about 27%; inactive means the rest.

SMILES | S1P2 antag | MRP1 act | GALR2 ag | MRP resist rev | GALR2 blocker | S1P2 ag | GALR2 blk conf | BLA inhib ctr
COc1cc(OC)nc(-n2ncc(Br)c(Br)c2=O)n1 | · | -5.7 | -2.3 | · | 102.8* | · | 102.7* | 105.1*
Cc1ccc(Sc2nc([N+](=O)[O-])nn2C)cc1 | · | 2.5 | -0.1 | · | -2.6 | · | · | ·
CN(C(=O)COc1ccccc1C(=O)NCCOc1ccccc1)c1ccccc1 | · | -3.0 | -1.8 | · | 28.8* | · | 42.6* | 12.3
Cc1cccc(N2CCN(C(=O)c3ccc(Cl)c(S(=O)(=O)N4CCc5ccccc5C4)c3)CC2)c1C | · | -0.2 | -1.6 | · | 19.7 | · | · | ·
COc1cccc(/C=N/Nc2nc(N3CCCC3)nc(N3CCCC3)n2)c1O | -6.3 | -0.3 | -1.4 | -16.1 | 28.6* | -10.3 | 17.2 | 2.5
COc1ccc(NC(=S)NCCCN2CCN(C3CCCCC3)CC2)cc1 | · | -1.7 | -0.7 | · | 2.9 | · | · | ·
O=c1[nH][nH]c(-c2ccccc2)c1C=Nc1ccc(Cl)cc1 | 17.7 | -4.2 | -2.9 | · | 29.0* | -2.9 | 18.9 | -0.1
COc1ccc(CCn2c(N)c(C#N)c3nc4ccccc4nc32)cc1OC | 1.0 | -4.9 | 0.7 | -1.0 | -7.2 | 2.1 | · | ·
COc1cc(OC)c(OC)cc1/C=C/C(=O)c1ccc(NS(=O)(=O)c2ccc(C)cc2)cc1 | · | -5.0 | -0.8 | · | 31.4* | · | 20.9 | 19.4
O=C(OCn1ncc(Cl)c(Cl)c1=O)c1ccc(F)cc1 | 79.7* | -7.7 | -2.8 | · | 91.5* | -2.5 | 92.7* | 85.8*
CCCCOc1ncnc2c1[nH]c1ccc(F)cc12 | 63.3* | -1.4 | -2.7 | -15.3 | 37.3* | 1.3 | 34.7* | -3.5
Cc1cc([N+](=O)[O-])cnc1NC(C)c1ccccc1 (configuration not stated) | 9.1 | -1.7 | -1.3 | · | -12.4 | -4.2 | · | ·
CCCCOc1ncnc2c1[nH]c1ccccc12 | 31.4 | -4.7 | -1.6 | · | 36.4* | -9.8 | 45.2* | 13.7
Cc1cccc2nc(CSC(=N)N)c(Br)n12 | · | 2.0 | -0.3 | · | 4.6 | · | · | ·
Cc1ccc(SC(C)C(=O)Nc2ccccc2C(=O)N2CCOCC2)cc1 (configuration not stated) | -10.0 | -2.7 | -1.0 | · | 31.7* | -3.5 | 7.9 | 2.3
Cc1ccc(NC(=O)CN(C)C(=O)COc2c(Cl)cc(Cl)c3ccc(C)nc23)cc1 | · | 0.1 | -0.8 | · | 2.5 | · | · | ·
Cn1c(CNC(=O)Nc2cccc(Cl)c2)nnc1SCc1ccccc1 | 32.6 | 0.9 | -2.0 | 12.0 | 28.5* | -6.7 | 14.5 | 8.4
O/N=C(\c1ccc(Cl)cc1Cl)c1ncc(C(F)(F)F)cc1Cl | -7.8 | -4.7 | -3.4 | -10.6 | -3.4 | 0.8 | · | ·
CCN(CC)C(=O)CCNS(=O)(=O)c1ccc(C)cc1 | 25.2 | -3.8 | -1.8 | 12.1 | 7.5 | -3.9 | · | ·
O=C1NC(c2ccccc2)C(C(=O)c2cccs2)C(O)(C(F)(F)F)N1 (configuration not stated) | 10.2 | -0.7 | -3.5 | 16.1 | 33.1* | -2.5 | 9.1 | -0.1
Cc1cc(C)nc(SCc2nc(N)nc(-c3ccccc3O)n2)n1 | -12.8 | 0.5 | -2.5 | 3.5 | -6.2 | 3.5 | · | ·
NC(=O)c1c(-c2ccc(Cl)cc2Cl)csc1NC(=O)Cc1ccccc1 | · | 1.0 | 0.5 | · | 34.3* | · | 31.1* | 16.8
CCN1CCN(Cc2ccc(NC(=O)CC3Oc4ccc(C)cc4NC3=O)cc2)CC1 (configuration not stated) | 15.9 | -0.7 | -2.2 | 8.7 | 34.2* | -6.0 | 1.7 | 3.3
Cc1ccc(CNC(=O)c2cc3c(=O)n4ccccc4nc3n(Cc3ccco3)c2=N)cc1 | · | · | · | -20.7 | · | · | · | ·
CONc1nc(NC(C)(C)C)nc(OCC#N)n1 | · | 0.4 | -0.7 | · | 4.4 | · | · | ·
CCOC(=O)c1ccccc1N/C=C/C(=O)c1cccs1 | · | -2.1 | -0.8 | · | 27.2* | · | 27.0* | 11.4
CCN1CCCC1CNC(=O)C(=O)Nc1ccccc1OC (configuration not stated) | -0.8 | -2.0 | -0.5 | · | -1.2 | -2.6 | · | ·
CCCC(=O)OCCn1c(Br)nc2c1c(=O)[nH]c(=O)n2C | -4.9 | -1.8 | -1.2 | -11.2 | 30.1* | -13.3 | 24.6 | 0.3
COc1cc(C(=O)O/N=C2\C=CC(=O)C(C)=C2)cc(OC)c1OC | 28.9 | -5.7 | -2.9 | · | 77.2* | -7.2 | 33.1* | 43.8*

Compound activity: PubChem, several laboratories
